Results published in article PMC8384837, “Expanding the binding specificity for RNA recognition by a PUF domain”.

Legend:
Assay in all cases: yeast three-hybrid, YBZ-1, SC-Leu-His + 0.5 mM 3-AT, 4 days
Conditions in all cases: tags: N-Gal4 AD-HA kept; label: inside an RPR1-promoter hybrid RNA with tandem MS2 sites; ssRNA
PUM1 PUF domain R8-LWR = PUM1 PUF domain R8-LWR (Homo sapiens, UniProt Q14671 828-1176, N1122L;Y1123W;Q1126R)
Outline: (§1)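 Pumilio-1 PUF domain libraries, randomized at the three base-contacting residues of each repeat, were co-expressed with matching RNA elements from a centromeric plasmid in strain YBZ-1, which carries a LexA–MS2 coat fusion and a HIS3 reporter. Transformants grew for four days on SC-Leu (input) or on SC-Leu-His + 0.5 mM 3-AT (selection), and the repeat regions were PCR-amplified and Illumina-sequenced. The interaction score is the log change in variant frequency from input to selection. That logarithm is base 2, with a pseudocount of 1 where a variant was absent.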

PUM1 PUF domain R4-SNM = PUM1 PUF domain R4-SNM (Homo sapiens, UniProt Q14671 828-1176, N971S;H972N;Q975M)
Outline: as §1

PUM1 PUF domain R8-SWG = PUM1 PUF domain R8-SWG (Homo sapiens, UniProt Q14671 828-1176, N1122S;Y1123W;Q1126G)
Outline: as §1

PUM1 PUF domain R8-RGK = PUM1 PUF domain R8-RGK (Homo sapiens, UniProt Q14671 828-1176, N1122R;Y1123G;Q1126K)
Outline: as §1

PUM1 PUF domain R3-APF = PUM1 PUF domain R3-APF (Homo sapiens, UniProt Q14671 828-1176, C935A;R936P;Q939F)
Outline: as §1

PUM1 PUF domain R3-GRF = PUM1 PUF domain R3-GRF (Homo sapiens, UniProt Q14671 828-1176, C935G;Q939F)
Outline: as §1

PUM1 PUF domain R5-ARR = PUM1 PUF domain R5-ARR (Homo sapiens, UniProt Q14671 828-1176, C1007A;Q1011R)
Outline: as §1

PUM1 PUF domain R3-GFG = PUM1 PUF domain R3-GFG (Homo sapiens, UniProt Q14671 828-1176, C935G;R936F;Q939G)
Outline: as §1

PUM1 PUF domain R3-GPS = PUM1 PUF domain R3-GPS (Homo sapiens, UniProt Q14671 828-1176, C935G;R936P;Q939S)
Outline: as §1

PUM1 PUF domain R4-SMT = PUM1 PUF domain R4-SMT (Homo sapiens, UniProt Q14671 828-1176, N971S;H972M;Q975T)
Outline: as §1

PUM1 PUF domain R8-PFK = PUM1 PUF domain R8-PFK (Homo sapiens, UniProt Q14671 828-1176, N1122P;Y1123F;Q1126K)
Outline: as §1

PUM1 PUF domain R8-VWQ = PUM1 PUF domain R8-VWQ (Homo sapiens, UniProt Q14671 828-1176, N1122V;Y1123W)
Outline: as §1

PUM1 PUF domain R7-GGN = PUM1 PUF domain R7-GGN (Homo sapiens, UniProt Q14671 828-1176, S1079G;N1080G;E1083N)
Outline: as §1

PUM1 PUF domain R7-RVV = PUM1 PUF domain R7-RVV (Homo sapiens, UniProt Q14671 828-1176, S1079R;N1080V;E1083V)
Outline: as §1

PUM1 PUF domain R3-KSG = PUM1 PUF domain R3-KSG (Homo sapiens, UniProt Q14671 828-1176, C935K;R936S;Q939G)
Outline: as §1

PUM1 PUF domain R3-NPR = PUM1 PUF domain R3-NPR (Homo sapiens, UniProt Q14671 828-1176, C935N;R936P;Q939R)
Outline: as §1

PUM1 PUF domain R4-EWY = PUM1 PUF domain R4-EWY (Homo sapiens, UniProt Q14671 828-1176, N971E;H972W;Q975Y)
Outline: as §1

PUM1 PUF domain R3-TCE = PUM1 PUF domain R3-TCE (Homo sapiens, UniProt Q14671 828-1176, C935T;R936C;Q939E)
Outline: as §1

PUM1 PUF domain R1-RKM = PUM1 PUF domain R1-RKM (Homo sapiens, UniProt Q14671 828-1176, S863R;R864K;Q867M)
Outline: as §1

Sequence of PUM1 PUF domain R3-GPS (Q14671 828-1176 C935G/R936P/Q939S): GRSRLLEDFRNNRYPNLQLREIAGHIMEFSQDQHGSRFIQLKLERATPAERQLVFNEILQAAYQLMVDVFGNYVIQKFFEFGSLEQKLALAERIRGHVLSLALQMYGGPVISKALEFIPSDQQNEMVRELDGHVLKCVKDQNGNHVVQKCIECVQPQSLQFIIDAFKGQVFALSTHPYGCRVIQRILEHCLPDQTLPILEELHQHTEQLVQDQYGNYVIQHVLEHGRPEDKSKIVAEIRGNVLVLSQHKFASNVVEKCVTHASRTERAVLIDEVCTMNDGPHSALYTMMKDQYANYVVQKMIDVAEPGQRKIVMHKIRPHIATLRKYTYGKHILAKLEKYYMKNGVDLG
Sequence of PUM1 PUF domain R8-PFK (Q14671 828-1176 N1122P/Y1123F/Q1126K): as the sequence (Q14671 828-1176 C935G/R936P/Q939S) above, with G108C, P109R, S112Q, N295P, Y296F, Q299K counted along it
Sequence of PUM1 PUF domain R5-ARR (Q14671 828-1176 C1007A/Q1011R): as the sequence (Q14671 828-1176 C935G/R936P/Q939S) above, with G108C, P109R, S112Q, C180A, Q184R counted along it
Sequence of PUM1 PUF domain R3-GRF (Q14671 828-1176 C935G/Q939F): as the sequence (Q14671 828-1176 C935G/R936P/Q939S) above, with P109R, S112F counted along it
Sequence of PUM1 PUF domain R4-SMT (Q14671 828-1176 N971S/H972M/Q975T): as the sequence (Q14671 828-1176 C935G/R936P/Q939S) above, with G108C, P109R, S112Q, N144S, H145M, Q148T counted along it
Sequence of PUM1 PUF domain R3-GFG (Q14671 828-1176 C935G/R936F/Q939G): as the sequence (Q14671 828-1176 C935G/R936P/Q939S) above, with P109F, S112G counted along it
Sequence of PUM1 PUF domain R3-NPR (Q14671 828-1176 C935N/R936P/Q939R): as the sequence (Q14671 828-1176 C935G/R936P/Q939S) above, with G108N, S112R counted along it
Sequence of PUM1 PUF domain R3-TCE (Q14671 828-1176 C935T/R936C/Q939E): as the sequence (Q14671 828-1176 C935G/R936P/Q939S) above, with G108T, P109C, S112E counted along it
Sequence of PUM1 PUF domain R1-RKM (Q14671 828-1176 S863R/R864K/Q867M): as the sequence (Q14671 828-1176 C935G/R936P/Q939S) above, with S36R, R37K, Q40M, G108C, P109R, S112Q counted along it

With “GGCUAGAACUAGUGGAUCCCCCGGCGCCCGGCGGCUCGAGCCCGGGUAAGUGUAAAUAGUCUGCAUGCCGCCGGGCGCCAUGCCUGCAGGUCGACUCUAGAAAACAUG” the binding signal (PUM1 PUF domain R8-LWR) was 4.7 log2 enrichment (interaction score), the binding signal (PUM1 PUF domain R4-SNM) was 2 log2 enrichment (interaction score) and the binding signal (PUM1 PUF domain R8-SWG) was 2.95 log2 enrichment (interaction score). For the same sequence, the binding signal (PUM1 PUF domain R8-RGK) was 0.16 log2 enrichment (interaction score), the binding signal (PUM1 PUF domain R3-APF) was 5.42 log2 enrichment (interaction score) and the binding signal (PUM1 PUF domain R3-GRF) was 4.89 log2 enrichment (interaction score). The binding signal (PUM1 PUF domain R5-ARR) was 4.33 log2 enrichment (interaction score), the binding signal (PUM1 PUF domain R3-GFG) was 3.47 log2 enrichment (interaction score) and the binding signal (PUM1 PUF domain R3-GPS) was 2.12 log2 enrichment (interaction score). For the same sequence, the binding signal (PUM1 PUF domain R4-SMT) was 1.34 log2 enrichment (interaction score) and the binding signal (PUM1 PUF domain R8-PFK) was 5.15 log2 enrichment (interaction score).
With “GGCUAGAACUAGUGGAUCCCCCGGCGCCCGGCGGCUCGAGCCCGGGUAAGCGUAAAUAGUCUGCAUGCCGCCGGGCGCCAUGCCUGCAGGUCGACUCUAGAAAACAUG” the binding signal (PUM1 PUF domain R8-LWR) was 4.82 log2 enrichment (interaction score), the binding signal (PUM1 PUF domain R8-VWQ) was 2.89 log2 enrichment (interaction score) and the binding signal (PUM1 PUF domain R8-SWG) was 2.43 log2 enrichment (interaction score). For the same sequence, the binding signal (PUM1 PUF domain R8-RGK) was 2.62 log2 enrichment (interaction score) and the binding signal (PUM1 PUF domain R8-PFK) was 4.13 log2 enrichment (interaction score).
“GGCUAGAACUAGUGGAUCCCCCGGCGCCCGGCGGCUCGAGCCCGGGUAAGUUUAAAUAGUCUGCAUGCCGCCGGGCGCCAUGCCUGCAGGUCGACUCUAGAAAACAUG” was tested, and the binding signal (PUM1 PUF domain R7-GGN) was 3.78 log2 enrichment (interaction score) and the binding signal (PUM1 PUF domain R7-RVV) was 2.58 log2 enrichment (interaction score).
In the case of “GGCUAGAACUAGUGGAUCCCCCGGCGCCCGGCGGCUCGAGCCCGGGUAAGUGUAAUUAGUCUGCAUGCCGCCGGGCGCCAUGCCUGCAGGUCGACUCUAGAAAACAUG”, the binding signal (PUM1 PUF domain R3-KSG) is reported as 2.51 log2 enrichment (interaction score), the binding signal (PUM1 PUF domain R3-GRF) is reported as 0.84 log2 enrichment (interaction score) and the binding signal (PUM1 PUF domain R3-GPS) is reported as 1.97 log2 enrichment (interaction score). For the same sequence, the binding signal (PUM1 PUF domain R3-NPR) was 2.25 log2 enrichment (interaction score).
With “GGCUAGAACUAGUGGAUCCCCCGGCGCCCGGCGGCUCGAGCCCGGGUAAGUGUAUAUAGUCUGCAUGCCGCCGGGCGCCAUGCCUGCAGGUCGACUCUAGAAAACAUG” the binding signal (PUM1 PUF domain R4-SNM) was 2.9 log2 enrichment (interaction score), the binding signal (PUM1 PUF domain R4-EWY) was 5.52 log2 enrichment (interaction score) and the binding signal (PUM1 PUF domain R4-SMT) was 5.3 log2 enrichment (interaction score).
“GGCUAGAACUAGUGGAUCCCCCGGCGCCCGGCGGCUCGAGCCCGGGUAAGUGUAAGUAGUCUGCAUGCCGCCGGGCGCCAUGCCUGCAGGUCGACUCUAGAAAACAUG” was tested, and the binding signal (PUM1 PUF domain R3-TCE) was 5.59 log2 enrichment (interaction score) and the binding signal (PUM1 PUF domain R3-GFG) was 1.23 log2 enrichment (interaction score).
In the case of “GGCUAGAACUAGUGGAUCCCCCGGCGCCCGGCGGCUCGAGCCCGGGUAAGUGUAAAUUGUCUGCAUGCCGCCGGGCGCCAUGCCUGCAGGUCGACUCUAGAAAACAUG”, the binding signal (PUM1 PUF domain R1-RKM) is reported as 3.28 log2 enrichment (interaction score).
In the case of “GGCUAGAACUAGUGGAUCCCCCGGCGCCCGGCGGCUCGAGCCCGGGUAAGUGUCAAUAGUCUGCAUGCCGCCGGGCGCCAUGCCUGCAGGUCGACUCUAGAAAACAUG”, the binding signal (PUM1 PUF domain R5-ARR) is reported as 4.7 log2 enrichment (interaction score).
